# HEK293 tox: cytotoxic in the GLP-1 receptor inverse agonist counter-screen. Potency, µM (series often up to 38.3 µM), inactives show at the highest dose activity change, negative = inhibition, most hits filed as inhibitors. 0.13% of 410,000 active. HEK293 cAMP-luciferase reporter cells, luminescence, 24 h;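 also: loss of luciferase light is scored as toxicity; % is scaled to controls: 0 for no effect and ±100 for the full control effect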
#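 Compound-treated cells are incubated 24 hr at 37 deg C under 5% CO2 after a 12 hour attachment period, then luciferase detection reagent is added and luminescence is measured following 12 min at room temperature; lowered signal indicates toxicity.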
# PTHR1 agonist: PTHR1 (human) receptor agonism. AID 743266. Q03431. 0.075% of 410,000 active. HEK293 GP2 PTHR1 cells, GloSensor cAMP luminescence, 1 h. Potency, µM (highest dose often 115 µM), inactives show at the highest dose activation, most hits filed as activators; also: nearly all actives have a fitted effect of over 55% in size
# Target sequence (Q03431 whole entry, looked up): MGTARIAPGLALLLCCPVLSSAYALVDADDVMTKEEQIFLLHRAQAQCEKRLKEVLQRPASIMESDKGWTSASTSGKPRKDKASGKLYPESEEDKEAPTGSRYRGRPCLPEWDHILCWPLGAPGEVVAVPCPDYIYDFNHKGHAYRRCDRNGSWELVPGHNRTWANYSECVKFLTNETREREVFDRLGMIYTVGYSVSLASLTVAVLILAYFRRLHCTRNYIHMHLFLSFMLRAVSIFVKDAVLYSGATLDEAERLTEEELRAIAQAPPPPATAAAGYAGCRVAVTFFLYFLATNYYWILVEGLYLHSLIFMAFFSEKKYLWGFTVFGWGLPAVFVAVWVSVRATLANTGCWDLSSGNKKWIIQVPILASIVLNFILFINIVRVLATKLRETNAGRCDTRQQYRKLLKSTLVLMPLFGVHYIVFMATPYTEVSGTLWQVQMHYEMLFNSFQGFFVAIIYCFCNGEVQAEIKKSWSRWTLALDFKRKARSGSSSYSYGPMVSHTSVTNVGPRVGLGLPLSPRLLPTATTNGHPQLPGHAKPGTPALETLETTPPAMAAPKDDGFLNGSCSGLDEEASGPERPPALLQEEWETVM
#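 HEK-293-derived GP2 cells expressing PTHR1 and a GloSensor cAMP reporter, 3,000/well, plated overnight, given luciferin plus IBMX (each 0.5 mM as added) for 1 h at 37 °C, then compound for 1 h at 37 °C. Luminescence was read after 15 min at room temperature.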
# RGS4 inh: blocks human RGS4-accelerated GTP hydrolysis; P49798; Transcreener GDP fluorescence polarization, RGS4-accelerated GTP hydrolysis; Potency, µM (series often up to 114 µM), without a hit: at the top dose activity change, negative = inhibition, usual class: inhibitors; 0.039% of 390,000 active; AID 504845; also: % is scaled to controls: 0 for no effect and ±100 for the full control effect; nearly all actives have a fitted effect of over 75% in size
#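 MLSMR compounds (23 nl, pin-transferred) preincubated 10 min at room temperature with a 500nM (2x) first reagent, then RGS4 at 900nM (2x) plus Transcreener GDP mix added; fluorescence polarization (620/688 nm) read before and after 90 min at 30 °C.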
# GLP1R inv ag: GLP-1 receptor (human) inverse agonism; P43220; HEK293 GLP-1R CRE-luciferase, luminescence, 24 h; GLP-1R form is constitutively active; Potency, µM (highest dose often 38.3 µM), for inactives: top-dose activity change, negative = inhibition, most hits filed as inhibitors; 1.6% of 410,000 active; AID 624417; also: % is scaled to controls: 0 for no effect and ±100 for the full control effect; nearly all actives have a fitted effect of over 55% in size
#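 Using stably transfected HEK293 (constitutively active GLP-1R, cAMP-luciferase reporter), compounds were incubated 24 hr and luciferase measured by luminescence.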
# GLP1R ag: agonists of human GLP-1 receptor | HEK293 GLP-1R CRE-luciferase, luminescence, 4-6 h; cells express a hypersensitive GLP-1R form | 0.007% of 380,000 active | Potency, µM (doses to about 45.6 µM), without a hit: at the highest dose activation, hits mostly activators; also: % of control where 0% means no effect
# Numbers without * were called inactive; i = inactive; ? = inconclusive; · = no result given; [ ] = remark or other dose. An excerpt weighted towards active compounds, which were near 1.7% of everything screened. Calls follow the shape of the dose curve; as a rule, active = well fitted curve in the direction sought with a large enough effect; inconclusive = small, poorly fitted or top-dose-only effect, or another doubt; inactive = no such curve, though single readings can be large; an effect the other way counts as inactive or inconclusive. Potency is read from the fitted curve at half-maximal effect.
SMILES,HEK293 tox,PTHR1 agonist,RGS4 inh,GLP1R inv ag,GLP1R ag
CCOc1ccc(NC(=S)N2CCC(c3ccc(C)cc3)C2)cc1 (stereo not given),-13.5%,-7.0%,5.9%,10µM*,5.2%
C[C@H](/C=C/[C@@]1(O)[C@H](C)C[C@H](O)CC1(C)C)O[C@@H]1O[C@H](CO)[C@@H](O)[C@H](O)[C@H]1O,10.0%,-29.1%,-2.4%,3.1%,3.4%
CCC(C)(C)C1CCC2(CC1)NC(=O)N(CC(=O)N(C)CCOc1ccc(Cl)cc1)C2=O (stereo not given),8.8%,-22.2%,-0.8%,-11.5%,-2.6%
Cc1cc(C)cc(Cn2cc(CN3CC(N4CCN(CCN(C)C)CC4)CS3(=O)=O)nn2)c1 (stereo not given),-1.6%,i,·,19.0%,1.5%
CCOC(=O)c1ccccc1NC(=O)c1c2c(nc3ccccc13)C(=O)N(C1CCCCC1)C2,1.1%,i,-4.6%,5.0%,·
CCOC(=O)CC(=O)CSc1nc2c(sc(=S)n2-c2ccc(C)c(C)c2)c(=O)[nH]1,-18.5%,-32.0%,-11.5%,8.91µM*,5.5%
NS(=O)(=O)c1ccc(CCNc2nn3c(-c4cccc(OC(F)(F)F)c4)cnc3s2)cc1,-22.5%,-50.4%,·,?,-7.2%
Cc1cc(S(=O)(=O)N2CCN(c3c(C)cccc3C)CC2)ccc1F,-1.4%,i,23.6%,?,-7.2%
COC(=O)C(Nc1ccccc1Cl)(c1cc(C)c(O)c(C)c1)C(F)(F)F (stereo not given),?,-25.4%[57.5 µM],2.9%,4.47µM*,-23.9%
CCN1CCN(C(=O)c2ccc(-c3nc4ccccc4s3)s2)CC1,11.6%,-51.5%,15.0%,?,20.1%
CC(C)(C)OC(=O)N(Cc1ccccc1)Cc1ccccc1OCc1cccc(NC(=O)c2ccccc2)c1,0.9%,i,?,?,-4.3%
C=CCN(c1ccccc1Cl)S(=O)(=O)c1cccc(C(=O)NCCc2ccc(OC)cc2)c1,-3.8%,i,22.7%,4.47µM*,-3.1%
O=C1C=C(N2CCCCC2)c2ccccc2C1=O,10µM*,-23.4%,-10.0%,?,-19.6%
COc1cccc(Oc2nc(C)nc3c2oc2ccccc23)c1,-2.3%,-46.7%,-12.2%,-0.4%,·
CC(C)(C)OC(=O)N(CCc1ccccc1)Cc1ccccc1OCc1cccc(NC(=O)C2CC2)c1,-3.0%,-11.8%,18.4%,?,0.1%
CCc1ccc(-c2n[nH]nc2C2=CC(=O)C[C@H](c3ccc(F)cc3)C2)cc1,-10.3%,-55.5%,·,8.91µM*,-5.5%
Cc1nn(-c2ccccc2)c(C)c1C(=O)OCC(=O)Nc1cccc(S(N)(=O)=O)c1,-9.0%,-27.8%,-4.1%,-7.9%,5.2%
O=S1(=O)c2ccc(Br)cc2N2CCC[C@H]2CN1Cc1ccccc1,?,i,11.8%,3.98µM*,12.8%
CCN(CC)CC(O)Cn1c(C)c(-c2ccccc2)c2cc([N+](=O)[O-])ccc21 (stereo not given),?,i,-2.1%[56.9 µM],4.47µM*,1.7%
Cc1nn(C)c(C)c1CCNC(=O)Nc1ccccc1C(F)(F)F,1.0%,?,10.1%,0.8%,·
CCOC(=O)c1sc2nc(C)nc(NCc3ccc(F)cc3)c2c1C,-13.8%,-93.9%,-25.5%,7.08µM*,12.8%
COc1ccccc1N(Cc1ccccc1)S(=O)(=O)c1cccc(C(=O)Nc2cc(C)ccn2)c1,8.9%,-73.8%,27.4%,4.47µM*,-0.4%
O=C(Oc1c(CN2CCOCC2)cc(Cl)c2cccnc12)c1ccccc1,-13.6%,-1.8%,-17.3%,?,3.2%
CC(C)N(C)c1ncnc2c1ncn2[C@H]1CN(Cc2ccc(-c3ccccc3)cc2)C[C@@H](CO)O1,-12.4%,-28.5%,·,?,-5.4%
COc1ccc(NC(=O)c2cccc(N3C(=O)NC4CC3(C)Oc3ccccc34)c2)cc1 (stereo not given),-28.7%,i,-14.7%[56.9 µM],3.98µM*,-3.9%
SMILES,HEK293 tox,PTHR1 agonist,RGS4 inh,GLP1R inv ag,GLP1R ag
O=C1N[C@@H](Cc2c[nH]c3ccccc23)COC(=O)[C@@H](Cc2ccc(F)cc2)C/C=C\C[C@H]1CC(=O)N(CCO)Cc1ccccc1,?,-0.6%,10.3%,8.91µM*,-5.9%
CCOc1cccc(-c2cc(C(=O)N3N=C(C)CC3(O)C(F)F)c3ccccc3n2)c1 (stereo not given),5.9%,i,-6.8%,11.2µM*,11.4%
CCOC(=O)C1(Cc2cccc(Cl)c2)CCCN(C(=O)c2occc2C)C1 (stereo not given),5.4%,-23.1%,-54.9%[56.9 µM],11.2µM*,3.4%
NC(=O)c1ccccc1NC(=O)CN1CCN(Cc2ccccc2)CC1,-4.2%,i,-26.2%,-10.4%,-0.2%
C/C(=N\NC(=S)NC1CCCCC1)c1ccccc1,?,-17.1%,-14.5%,5.62µM*,6.1%
O=C(NC(=O)N1CCN(c2cccc(Cl)c2)CC1)c1ccc(Cl)cc1,5.1%,-49.5%,-15.2%,3.16µM*,-16.7%
N#CC1(Cc2ccccc2)c2ccccc2C=CN1C(=O)c1ccccc1 (stereo not given),8.0%,-10.4%[57.5 µM],-14.2%,8.91µM*,-5.6%
O=C(Nc1ccc(Nc2ccncc2)cc1)c1ccc([N+](=O)[O-])cc1,?,-37.6%,1.5%,10µM*,-0.8%
COc1ccc(Cl)cc1NC(=O)CN(C)C(C)C(=O)NC(=O)NC1CCCCC1 (stereo not given),?,-15.2%,-28.3%,3.16µM*,-15.0%
CCCCN(CC)CCNC(=O)C1CCN(c2nnc(C)c3c(C)n(-c4ccc(C)cc4)nc23)CC1,?,-18.8%,-4.9%,10µM*,·
Cc1ccccc1Cn1c(NC2CCCC2)nc2c1c(=O)[nH]c(=O)n2C,8.4%,-12.5%,17.2%,-0.8%,11.1%
Cn1nnnc1SCC(=O)c1cccs1,3.7%,0.0%[57.5 µM],?,1.1%,-2.5%
Cc1ccc(F)cc1C(=O)N1CCCCC1c1cc(C(=O)NCc2ccccc2)no1 (stereo not given),7.7%,i,·,-5.6%,2.5%
CS(=O)(=O)N(Cc1nc(-c2ccc(F)cc2)no1)c1ccccc1Cl,2.6%,-13.9%,-16.3%,?,-6.4%
CC(Oc1ccc(Cl)cc1)c1ccnn1S(=O)(=O)c1ccc(Cl)cc1 (stereo not given),-7.0%,-29.4%,-24.0%,?,-8.3%
COc1ccc(C(=O)OCC(=O)NC2CC2)cc1S(=O)(=O)Nc1ccc(C)cc1,-1.5%,-5.0%,-31.0%,24.2%,0.4%
O=c1c2ccccc2sc2ccc(NCCCN3CCOCC3)cc12,19.0%,-6.5%,-18.7%,?,5.3%
C#CCN(Cc1ccco1)C(=O)c1ccc(OC2CCN(Cc3ccccn3)CC2)cc1,-16.3%,-3.3%,3.1%,?,5.4%
Oc1c(CN2CCCCC2)cc(Br)c2cccnc12,?,-37.4%,?,2.51µM*,-2.4%
O=C(CCSCc1cnn(-c2ccccc2)c1-n1cccc1)NCc1ccccc1F,-3.4%,i,-5.9%,?,·

# Screening results: PubChem BioAssay, National Center for Advancing Translational Sciences (NCATS)
